Results filed as inconclusive are left out. Active and inactive are the calls of the source. Unless noted, calls come from the whole dose curve.
What was measured:
[1] = Nuclear factor erythroid 2-related factor 2/antioxidant responsive element (Nrf2/ARE) small molecule agonists: qHTS cell viability counter screen in human keratinocytes (AID 1919968; active = well fitted curve in the direction sought with a large enough effect in the repeat runs; an effect the other way counts as inactive or inconclusive; note: nearly all actives have a fitted effect of over 55% in size)
Method in brief: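 Parallel cytotoxicity read: KeratinoSens HaCaT cells, compound treatment 23 h, viability by CellTiter-Fluor fluorescence 1 h post-reagent.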

[2] = Nuclear factor erythroid 2-related factor 2/antioxidant responsive element (Nrf2/ARE) small molecule agonists: luciferase reporter gene qHTS assay in human keratinocytes (AID 1919969); note: nearly all actives have a fitted effect of over 35% in size
[3] = molecular target: Gonadotropin-releasing hormone receptor (Homo sapiens) (UniProt P30968); assay: Human gonadotropin-releasing hormone receptor (GnRHR) small molecule agonists, calcium flux assay in GnRHR-HEK293 cells (AID 1920063); note: nearly all actives have a fitted effect of over 35% in size
Method in brief: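 Calcium flux, agonist mode, human GnRHR stably integrated in HEK293; dye 1 h at 37 C before compound; Ex/Em=480/540 kinetic read, 3 min; 15 concentrations, triplicate.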

[4] = molecular target: KiSS-1 receptor (Homo sapiens) (UniProt Q969F8); assay: Human kisspeptin (KISS1R) small molecule agonists, calcium flux assay in KISS1R-HEK293 cells (AID 1920064; active = well fitted curve in the direction sought with a large enough effect in the repeat runs; an effect the other way counts as inactive or inconclusive)
Method in brief: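 Triplicate 15-concentration series were applied to dye-loaded human KISS1R HEK293 cells, and agonist-evoked calcium fluorescence was captured for 3 min.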

[5] = G protein-coupled receptor (GPCR) small molecule agonists, calcium flux assay: HEK293 wild type cell line counter screen (AID 1920065)
Method in brief: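 Non-specific calcium responders were flagged by adding DMSO-dissolved compounds to dye-loaded cells and reading 480/540 nm fluorescence each second for 3 min; ATP served as positive control.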

[6] = p53 small molecule agonists, cell-based qHTS assay with human liver microsomes (AID 1963577);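 note: p53 response element beta-lactamase reporter cells with liver microsomes plus NADPH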
Method in brief: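 Reporter activation was measured by LiveBLAzer fluorescence intensity in p53RE-bla cells, which had been exposed to compounds for 16 h at 37 C alongside 0.5 mg/mL human liver microsomes and 0.5 mg/mL NADPH (final concentrations).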

[7] = p53 small molecule agonists, cell-based qHTS assay with rat liver microsomes (AID 1963578)
Method in brief: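 Compound in DMSO added to p53RE-bla cells 5 h post-plating; rat microsomes/NADPH 0.5 mg/mL final; 16 h, 37 C; LiveBLAzer 2 h RT.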

[8] = p53 small molecule agonists, cell-based qHTS assay with human liver microsomes: qHTS cell viability counter screen (AID 1963579); note: nearly all actives have a fitted effect of over 45% in size
Method in brief: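 HLM-supplemented (0.5 mg/mL final) and NADPH-supplemented (0.5 mg/mL final) p53RE-bla cultures, 4,000 cells per well, were dosed with compounds in DMSO for 16 h at 37 C; luminescent ATP detection (CellTiter-Glo, 30 min, room temperature) quantified surviving cells.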

[9] = p53 small molecule agonists, cell-based qHTS assay: qHTS cell viability counter screen (AID 1963581); note: nearly all actives have a fitted effect of over 45% in size
Method in brief: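 Multiplexed with the reporter read, a CellTiter-Glo step (30 min, room temperature) gauges ATP-based viability of HCT-116 p53RE-bla cells after 16 h compound incubation at 37 C.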

[10] = p53 small molecule agonists, cell-based qHTS assay (AID 1963582; active = well fitted activation curve with a large enough effect in the signal ratio in the repeat runs, not every such curve was filed as active; the % refers to the signal ratio)
Method in brief: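 Beta-lactamase reporter cells (p53RE-bla) treated with compounds for 16 h at 37 C; FRET substrate, 2 h, room temperature; fluorescence intensity.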

[11] = molecular target: 5-hydroxytryptamine receptor 2A (Homo sapiens) (UniProt P28223); assay: 5-hydroxytryptamine receptor 2A (HTR2A) small molecule antagonists, cell-based qHTS assay (AID 1963586); note: nearly all actives have a fitted effect of over 45% in size
Method in brief: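 CHO cells stably expressing human HTR2A were plated for 18 h at 37 C, then loaded with calcium dye for 1 h. Compounds were preincubated 5 min at room temperature before DOI (4 nM solution) was added. Kinetic fluorescence was read for 3 min.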

[12] = molecular target: 5-hydroxytryptamine receptor 2A (Homo sapiens) (UniProt P28223); assay: 5-hydroxytryptamine receptor 2A (HTR2A) small molecule agonists, cell-based qHTS assay (AID 1963587); note: nearly all actives have a fitted effect of over 30% in size
Method in brief: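 Kinetic calcium-flux fluorescence (2 min, 1 sec intervals) after compound addition in agonist mode. HTR2A-CHO cells were cultured 18 h, then dye-loaded 1 h at 37 C.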

[13] = molecular target: Muscarinic acetylcholine receptor M1 (Homo sapiens) (UniProt P11229); assay: Cholinergic receptor muscarinic 1 (CHRM1) small molecule agonists, cell-based qHTS assay (AID 1963589); note: nearly all actives have a fitted effect of over 35% in size
Method in brief: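 qHTS, 15-point titration, 3 independent runs: compounds pin-transferred onto dye-loaded CHRM1-CHO cells (human M1), calcium fluorescence followed every second to detect agonism.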

[14] = cAMP Responsive Elements (CRE) small molecule agonists, cell-based qHTS assay (AID 1963590)
Method in brief: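 Quantitative HTS for CRE agonists: HEK 293T CRE-bla cells, overnight plating, 3 h compound incubation at 37 C/5% CO2, then 2 h room-temperature LiveBLAzer B/G FRET substrate loading.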

[15] = cAMP Responsive Elements (CRE) small molecule antagonists, cell-based qHTS assay (AID 1963591; active = well fitted inhibition curve with a large enough effect in the signal ratio in the repeat runs, not every such curve was filed as active; the % refers to the signal ratio)
Method in brief: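 Fluorescence intensity from cleaved LiveBLAzer B/G substrate (2 h, room temperature) quantified CRE-bla activity in HEK 293T cells exposed 3 h to compound with 0.25 uM final NKH477.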

[16] = molecular target: Beta-2 adrenergic receptor (Homo sapiens) (UniProt P07550); assay: Adrenergic beta2 receptor (ADRB2) small molecule antagonists, cell-based qHTS assay (AID 1963592); note: series mostly up to about 92 µM; nearly all actives have a fitted effect of over 50% in size
Method in brief: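 Assay format: CHO-ADRB2 cells, 18-20hr seeding at 37C/5% CO2, then compound plus 1nM isoproterenol agonist mix for 0.5hr RT. Homogeneous time-resolved fluorescence cAMP detection after 1hr, expressed as 665/615 nm ratio.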

[17] = molecular target: D(2) dopamine receptor (Homo sapiens) (UniProt P14416); assay: Dopamine D2 receptor (DRD2) small molecule agonists, cell-based qHTS assay (AID 1963594); note: nearly all actives have a fitted effect of over 35% in size
Method in brief: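 cAMP accumulation in DRD2-HEK293 cells measured by HTRF after 1 h detection; compounds added 10 min before NKH477 (200nM […]) forskolin-analogue stimulation, 30 min at room temperature, with Ro20-1724 present at 0.1 mM final.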

[18] = molecular target: D(2) dopamine receptor (Homo sapiens) (UniProt P14416); assay: Dopamine D2 receptor (DRD2) small molecule antagonists, cell-based qHTS assay (AID 1963595; active = well fitted inhibition curve with a large enough effect in the signal ratio in the repeat runs, with a control signal flat; the % refers to the signal ratio)
Method in brief: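 Antagonist mode in DRD2-HEK293 cells: after compound addition with 0.1 mM Ro20-1724, cells received quinpirole (12 nM) and NKH477 (200 nM) for 30 min at room temperature; HTRF cAMP read after 1 h detection.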

[19] = molecular target: Muscarinic acetylcholine receptor M1 (Homo sapiens) (UniProt P11229); assay: Cholinergic receptor muscarinic 1 (CHRM1) small molecule antagonists, cell-based qHTS assay (AID 1963588); note: nearly all actives have a fitted effect of over 40% in size
Method in brief: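 Compounds were tested at 15 concentrations in three independent runs. Dye-loaded CHRM1-CHO cells were exposed 5 min at room temperature before stimulation by acetylcholine added at 50nM. Intracellular calcium was read kinetically on FDSS for 3 min.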

[20] = molecular target: Beta-2 adrenergic receptor (Homo sapiens) (UniProt P07550); assay: Adrenergic beta2 receptor (ADRB2) small molecule agonists, cell-based qHTS assay (AID 1963593);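 note: CHO cells stably overexpressing human ADRB2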
Method in brief: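 CHO cells stably over-expressing ADRB2 were plated overnight at 37C, then dosed with compounds plus a stimulation mix containing 100uM IBMX and 25uM Ro-20-1724 for 0.5hr at room temperature. cAMP was measured by HTRF competition, 1hr.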
% is set by controls: 0 for no effect and ±100 for the full control effect.

Sequence of KiSS-1 receptor (Homo sapiens) (Q969F8 whole entry, looked up): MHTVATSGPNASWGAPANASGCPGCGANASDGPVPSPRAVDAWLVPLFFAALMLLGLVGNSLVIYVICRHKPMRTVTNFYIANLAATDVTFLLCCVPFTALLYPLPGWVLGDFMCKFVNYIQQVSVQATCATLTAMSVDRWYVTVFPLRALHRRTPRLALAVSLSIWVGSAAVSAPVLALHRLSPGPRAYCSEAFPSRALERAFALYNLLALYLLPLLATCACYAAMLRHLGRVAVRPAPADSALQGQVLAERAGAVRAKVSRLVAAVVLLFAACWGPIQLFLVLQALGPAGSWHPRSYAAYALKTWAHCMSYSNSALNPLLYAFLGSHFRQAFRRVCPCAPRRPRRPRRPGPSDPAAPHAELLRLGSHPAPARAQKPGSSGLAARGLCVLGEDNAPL
Sequence of Muscarinic acetylcholine receptor M1 (Homo sapiens) (P11229 whole entry, looked up): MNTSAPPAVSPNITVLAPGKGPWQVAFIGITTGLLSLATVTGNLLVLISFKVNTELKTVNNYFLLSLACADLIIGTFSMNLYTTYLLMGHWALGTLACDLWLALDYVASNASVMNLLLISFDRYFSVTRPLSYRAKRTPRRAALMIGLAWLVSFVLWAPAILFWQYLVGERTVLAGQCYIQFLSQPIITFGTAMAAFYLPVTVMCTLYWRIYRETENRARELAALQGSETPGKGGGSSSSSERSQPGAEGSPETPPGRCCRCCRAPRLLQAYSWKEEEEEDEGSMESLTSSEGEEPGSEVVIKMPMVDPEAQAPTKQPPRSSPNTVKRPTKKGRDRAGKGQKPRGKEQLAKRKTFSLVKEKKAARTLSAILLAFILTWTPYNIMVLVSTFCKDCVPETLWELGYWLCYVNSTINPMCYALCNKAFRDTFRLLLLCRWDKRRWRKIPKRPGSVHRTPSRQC
Sequence of D(2) dopamine receptor (Homo sapiens) (P14416 whole entry, looked up): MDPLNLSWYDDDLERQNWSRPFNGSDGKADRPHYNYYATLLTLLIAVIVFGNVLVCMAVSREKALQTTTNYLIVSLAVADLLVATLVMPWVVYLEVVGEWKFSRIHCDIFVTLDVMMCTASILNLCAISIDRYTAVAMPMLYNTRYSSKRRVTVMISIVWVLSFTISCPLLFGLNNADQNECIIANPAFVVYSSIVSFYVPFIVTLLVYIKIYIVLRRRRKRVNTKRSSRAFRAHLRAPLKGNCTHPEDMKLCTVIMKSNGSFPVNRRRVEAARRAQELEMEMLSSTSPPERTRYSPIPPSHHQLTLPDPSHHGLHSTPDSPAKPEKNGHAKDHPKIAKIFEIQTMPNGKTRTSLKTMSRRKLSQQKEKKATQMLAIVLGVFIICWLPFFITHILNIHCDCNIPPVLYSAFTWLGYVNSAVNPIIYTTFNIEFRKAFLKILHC
Sequence of Beta-2 adrenergic receptor (Homo sapiens) (P07550 whole entry, looked up): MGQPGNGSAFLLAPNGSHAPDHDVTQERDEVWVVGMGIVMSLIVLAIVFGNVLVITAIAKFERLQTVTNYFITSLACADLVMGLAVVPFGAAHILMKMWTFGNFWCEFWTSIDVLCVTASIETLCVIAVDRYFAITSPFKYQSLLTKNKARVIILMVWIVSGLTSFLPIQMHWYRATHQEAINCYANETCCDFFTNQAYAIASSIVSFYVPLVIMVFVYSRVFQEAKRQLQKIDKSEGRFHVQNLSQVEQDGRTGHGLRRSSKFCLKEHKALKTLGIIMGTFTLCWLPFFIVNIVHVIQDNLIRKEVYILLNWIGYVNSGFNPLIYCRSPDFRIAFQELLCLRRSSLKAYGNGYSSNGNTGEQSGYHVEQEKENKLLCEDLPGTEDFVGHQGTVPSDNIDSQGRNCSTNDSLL
Sequence of Gonadotropin-releasing hormone receptor (Homo sapiens) (P30968 whole entry, looked up): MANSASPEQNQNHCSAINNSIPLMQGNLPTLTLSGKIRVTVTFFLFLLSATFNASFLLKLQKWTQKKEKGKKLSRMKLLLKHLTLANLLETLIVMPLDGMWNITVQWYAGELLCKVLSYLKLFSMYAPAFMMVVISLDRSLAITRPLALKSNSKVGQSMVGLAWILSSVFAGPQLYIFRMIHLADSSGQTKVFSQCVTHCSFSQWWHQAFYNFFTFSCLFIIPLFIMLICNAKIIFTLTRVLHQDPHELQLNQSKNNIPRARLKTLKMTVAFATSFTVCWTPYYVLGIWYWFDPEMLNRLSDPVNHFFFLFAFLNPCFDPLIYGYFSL
Sequence of 5-hydroxytryptamine receptor 2A (Homo sapiens) (P28223 whole entry, looked up): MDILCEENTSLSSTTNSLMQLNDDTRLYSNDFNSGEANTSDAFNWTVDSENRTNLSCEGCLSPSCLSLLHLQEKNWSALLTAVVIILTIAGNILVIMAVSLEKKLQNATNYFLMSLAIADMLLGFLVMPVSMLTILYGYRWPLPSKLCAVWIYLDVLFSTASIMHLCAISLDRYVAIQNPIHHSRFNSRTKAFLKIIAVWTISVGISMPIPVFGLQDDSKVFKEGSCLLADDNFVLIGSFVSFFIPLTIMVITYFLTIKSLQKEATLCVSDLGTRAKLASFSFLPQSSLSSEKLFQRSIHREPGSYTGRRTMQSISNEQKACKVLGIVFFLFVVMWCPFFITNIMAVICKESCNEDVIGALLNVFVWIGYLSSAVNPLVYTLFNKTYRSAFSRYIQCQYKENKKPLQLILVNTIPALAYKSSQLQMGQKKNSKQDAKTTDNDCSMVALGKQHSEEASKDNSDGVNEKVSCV

OCCN(CCO)CCN(CCO)CCO
inactive: Potency [1] | Potency [2] | Potency [3] | outcome [4] | outcome [5] | Potency [6] | Potency [7] | Potency [8] | Potency [9] | Potency [10] | Potency [11] | Potency [12] | Potency [13] | Potency [14] | Potency [15] | Potency [16] | Potency [17] | Potency [18]

O=S(O)(O)=S
inactive: activity change, negative = cytotoxicity [1] -0.897% [at 8.39 µM] | activity, positive = activation [2] -3.55% [at 8.39 µM] | activity change [3] 4.24% [at 5.22 µM, hits give high values] | activation [4] -0.115% [at 6.97 µM] | activation [5] 0.868% [at 5.23 µM] | activation [6] 0.289% [at 5.99 µM] | activation [7] -2.47% [at 5.99 µM] | activity change, negative = cytotoxicity [8] -5.1% [at 5.99 µM] | activity change, negative = cytotoxicity [9] -0.464% [at 5.99 µM] | activation [10] -3.63% [at 5.99 µM] | activity, negative = inhibition [11] 5.27% [at 5.62 µM] | activation [12] 7.09% [at 7.02 µM] | activity, negative = inhibition [19] 0.0869% [at 5.58 µM] | activation [13] -0.0505% [at 6.97 µM] | activation [14] -0.269% [at 8.39 µM] | activity change, negative = inhibition [15] -0.372% [at 8.39 µM] | activity change, negative = inhibition [16] 6.54% [at 8.39 µM] | activation [17] -2.24% [at 8.39 µM] | activity change, negative = inhibition [18] -2.62% [at 8.38 µM]

OCCN(CCO)c1cccc(Cl)c1
inactive: Potency [1] | Potency [2] | Potency [3] | outcome [4] | outcome [5] | Potency [6] | Potency [7] | Potency [8] | Potency [9] | Potency [10] | Potency [11] | Potency [19] | Potency [13] | Potency [14] | Potency [15] | Potency [16] | Potency [17]

CC(=O)Oc1ccc(C(C)=O)cc1
inactive: Potency [1] | Potency [2] | Potency [3] | outcome [4] | outcome [5] | Potency [6] | Potency [7] | Potency [8] | Potency [9] | Potency [10] | Potency [11] | Potency [12] | Potency [19] | Potency [13] | Potency [14] | Potency [15] | Potency [16] | Potency [20] | Potency [17] | Potency [18]

CCN(CC)CCOc1ccc(Cc2ccccc2)cc1
inactive: Potency [1] | Potency [2] | Potency [3] | outcome [4] | outcome [5] | Potency [6] | Potency [7] | Potency [8] | Potency [9] | Potency [10] | Potency [11] | Potency [12] | Potency [13] | Potency [14] | Potency [15] | Potency [16] | Potency [20] | Potency [17] | Potency [18]

CC(C)=CCCC(C)C=O (stereo not drawn)
inactive: Potency [1] | Potency [2] | Potency [3] | outcome [4] | outcome [5] | Potency [6] | Potency [7] | Potency [8] | Potency [9] | Potency [10] | Potency [11] | Potency [12] | Potency [19] | Potency [13] | Potency [14] | Potency [15] | Potency [16] | Potency [17] | Potency [18]

Cc1cc(CC(=O)O)c(C)n1-c1ccc(Cl)cc1
inactive: Potency [1] | Potency [2] | Potency [3] | outcome [4] | outcome [5] | Potency [6] | Potency [7] | Potency [8] | Potency [9] | Potency [10] | Potency [11] | Potency [12] | Potency [19] | Potency [13] | Potency [16] | Potency [18]

From PubChem BioAssay (Tox21)
